Screening results from PubChem.
In the library only some 1.1% were active in any assay of this set; here they are far more common.
MOR-DOR inv ag: inverse agonists of MOR-DOR heterodimerization, primary screen, cell-based, luminescence. inhibition, % at 9.3 µM. 340,000 tested, 0.21% active. cell-based MOR-DOR heterodimer luminescence, inverse agonism; in the data active = inhibition above about 22%, passing the limit was not always enough
Target sequence (P35372 whole entry, looked up): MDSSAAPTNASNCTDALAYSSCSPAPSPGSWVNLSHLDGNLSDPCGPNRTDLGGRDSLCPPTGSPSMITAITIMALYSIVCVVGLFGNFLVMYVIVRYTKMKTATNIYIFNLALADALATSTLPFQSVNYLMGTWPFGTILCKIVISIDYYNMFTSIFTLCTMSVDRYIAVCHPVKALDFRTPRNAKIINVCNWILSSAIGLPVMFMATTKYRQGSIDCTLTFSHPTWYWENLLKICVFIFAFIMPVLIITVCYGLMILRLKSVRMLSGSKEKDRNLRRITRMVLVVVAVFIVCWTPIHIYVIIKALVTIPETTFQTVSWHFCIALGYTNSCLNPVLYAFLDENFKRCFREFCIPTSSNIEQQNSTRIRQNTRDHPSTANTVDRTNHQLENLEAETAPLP
Target sequence (P41143 whole entry, looked up): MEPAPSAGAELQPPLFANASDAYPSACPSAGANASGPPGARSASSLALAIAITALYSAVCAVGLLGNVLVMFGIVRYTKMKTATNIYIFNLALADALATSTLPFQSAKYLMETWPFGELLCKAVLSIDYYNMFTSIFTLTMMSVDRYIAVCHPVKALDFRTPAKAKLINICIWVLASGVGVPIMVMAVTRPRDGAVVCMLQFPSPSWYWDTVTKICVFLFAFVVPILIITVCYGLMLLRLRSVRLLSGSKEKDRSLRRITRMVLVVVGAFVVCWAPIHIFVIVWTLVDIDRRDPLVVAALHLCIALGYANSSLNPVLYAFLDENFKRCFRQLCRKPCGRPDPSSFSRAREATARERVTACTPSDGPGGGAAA
HTR5A inv ctr: HTR5A inverse agonists in luminescence cell assay, primary screen, counter-screen for OPRM1-OPRD1 heterodimer inverse agonist project, full-deck HTS; HTR5A cell line, inverse agonism; inhibition, % at 9.3 µM; 340,000 tested, 0.083% active; AID 504634, 2011; in the data active = inhibition mostly above about 23%, no sharp cut-off; inactive = mostly below about 18%
OPRM1-OPRD1 ag: agonists of OPRM1-OPRD1 heterodimerization, primary screen, cell-based, luminescence | cells | activation, % at 9.3 µM | 340,000 tested, 0.3% active | AID 504326, 2011
HTR5A ag ctr: HTR5A agonists in luminescence cell assay, primary screen, counter-screen for OPRM1-OPRD1 heterodimer agonist project, full-deck HTS | cell-based | 5-hydroxytryptamine receptor 5A (Homo sapiens), P47898 | 340,000 tested, 0.61% active | AID 504692, 2011 | activation, % at 9.3 µM; in the data active = activation mostly above about 9.5%, no sharp cut-off; inactive = mostly below about 7.6%
OPRM1-D1 ag cf: agonists of MOR-DOR heterodimerization, confirmation, cell-based, luminescence; shares compounds with OPRM1-OPRD1 ag; cells, luminescence complementation; activation, % at 9.3 µM; 830 tested, 45% active; AID 504904, 2011
HTR5A ag counter: HTR5A agonists in cells, counter-screen for OPRM1-OPRD1 heterodimer agonist project, cell-based, luminescence. shares compounds with OPRM1-OPRD1 ag. HTR5A agonist counterscreen. activation, % at 9.3 µM. 830 tested, 8% active. AID 504905, 2011; in the data active = activation above about 17%
A number is an active result; . = inactive; / = not tested or not shown. Cut-off read from the data, not from the text of the source, unless noted: active = activation above about 18%; inactive = the rest.

SMILES | MOR-DOR inv ag | HTR5A inv ctr | OPRM1-OPRD1 ag | HTR5A ag ctr | OPRM1-D1 ag cf | HTR5A ag counter
CN(Cc1ccccc1)C(=O)c1cccc(NC(=O)Cc2ccc(NC(=O)C3CCN(C(=O)C4CC4)CC3)cc2)c1 | . | . | . | . | / | /
Cc1ccc2cc(C(c3nnnn3Cc3ccccc3)N3CCc4ccccc43)c(=O)[nH]c2c1 (stereo unspecified) | . | . | 19.8 | . | 60.4 | .
CC(=O)c1ccc(NC(=O)CN2CCOCC2)cc1 | . | . | . | . | / | /
C[C@@H]1CN([C@H](C)CO)C(=O)c2cc(NC(=O)Cc3cn(C)c4ccccc34)ccc2O[C@H]1CN(C)S(=O)(=O)c1ccc(F)cc1 | . | . | . | . | / | /
Cc1cc(C(=O)NCC(c2ccco2)N(C)C)no1 (stereo unspecified) | . | . | . | . | / | /
Cc1ccc(C2N(C)c3ccccc3-c3nc4ccccc4n32)o1 (stereo unspecified) | . | . | . | . | / | /
Cc1ccc2c(c1C)-c1c(ccc(C)c1C)C(=O)C2=O | . | . | 21 | . | 21 | .
CCN(Cc1ccccc1)S(=O)(=O)c1ccc(C(=O)N(CCCN(C)C)c2nc3c(F)cccc3s2)cc1 | . | . | 144 | . | 26 | .
COc1ccc(N2CCN(C3CCCN(C(=O)c4cccc(C)n4)C3)CC2)cc1 (stereo unspecified) | . | . | . | . | / | /
Cc1c(C(=O)NCC(c2ccco2)N(C)C)oc2c(Cl)cccc12 (stereo unspecified) | . | . | 31.7 | . | 20.0 | 30.1
COc1ccc(CCNC(=O)CCC(=O)n2ncc3ccc(Cl)cc32)cc1OC | . | . | . | . | / | /
CCn1c(-c2ccccc2)csc1=Nc1ccc(O)cc1 | . | . | . | . | / | /
COc1cccc(-c2nn(-c3ccccc3)cc2CN(C)C(C)c2ccncn2)c1 (stereo unspecified) | . | . | 25 | . | . | .
CCOc1cc(C2c3c(oc4ccccc4c3=O)C(=O)N2c2nccs2)ccc1O (stereo unspecified) | . | . | 24 | . | . | .
Cc1cccc2cc(C(c3nnnn3Cc3ccccc3)N3CCN(C)CC3)c(=O)[nH]c12 (stereo unspecified) | . | . | 34.8 | . | 38.0 | .
Cc1onc(-c2ccc(Cl)cc2)c1-c1ccnc(SCC(=O)Nc2ccc(C(C)C)cc2)n1 | . | . | 56 | . | . | .
O=C(O)/C(=N/NC(=O)c1ccc(Cl)cc1)c1ccccc1 | . | . | . | . | / | /
CCOC(=O)C1(CCc2ccccc2)CCN(Cc2ccc(OC)cc2)CC1 | . | . | 129.3 | . | . | .
Cc1ccc2sc(N(CCCN(C)C)C(=O)c3ccc(S(=O)(=O)N4CCc5ccccc5C4)cc3)nc2c1C | . | . | 21 | . | . | .
O=C(NC1CCN(Cc2ccc(Cl)cc2Cl)CC1)c1ccccc1 | . | . | 18.2 | . | 25.8 | .
O=C(NNc1ncc(C(F)(F)F)cc1Cl)c1ccc(Cl)c(Cl)c1 | . | . | . | . | / | /
CCN1CCN(c2c(S(=O)(=O)c3ccc(C)c(C)c3)cnc3ccc(F)cc23)CC1 | . | . | 53.2 | . | . | .
CC1(NC(=O)CC(c2ccccc2)(c2ccccc2)c2ccccc2)CCN(CCCc2ccccc2)C1=O (stereo unspecified) | . | . | 237 | . | 193 | .
CCCCc1ccc(NC(=S)N2CCN(C)CC2)cc1 | . | . | . | . | / | /
Cn1c(-c2c(N)n(-c3ccccc3)c3nc4ccccc4nc23)nc2ccccc21 | . | . | 19 | . | 26 | .
SMILES | MOR-DOR inv ag | HTR5A inv ctr | OPRM1-OPRD1 ag | HTR5A ag ctr | OPRM1-D1 ag cf | HTR5A ag counter
COc1cc(OC)cc(C(=O)OCC(=O)c2ccc(S(=O)(=O)N3CCCCC3)cc2)c1 | . | . | . | . | / | /
CN(C)C(CNC(=O)c1cccc(C(F)(F)F)c1)c1ccco1 (stereo unspecified) | . | . | 18.4 | . | 45.0 | .
O=C(Nc1ccccn1)c1cc2cc([N+](=O)[O-])ccc2s1 | . | . | 61 | . | 31 | .
CN1CCN(c2ccc(NC(=O)c3ccc(-c4ccc(Br)cc4)o3)cc2)CC1 | . | . | 345.3 | 16.9 | 36.5 | .
Cc1nn(-c2ccccc2)c(C)c1C(=O)OCC(=O)N1c2ccccc2NC(=O)C1(C)C | . | . | . | . | / | /
CC(=O)N(Cc1c(C)nn(-c2ccccc2)c1Cl)c1ccc(Cl)cc1 | . | . | . | . | / | /
CSCCC(NS(=O)(=O)c1ccc(C)cc1)C(=O)N1CCN(C(c2ccccc2)c2ccccc2)CC1 (stereo unspecified) | . | . | 57 | . | . | .
CCCc1cc(-c2ccc3c(c2)COc2c4ccccc4nn2-3)on1 | . | . | . | . | / | /
Fc1ccc(C2c3cccn3CCN2C(=S)Nc2cccc(F)c2)cc1 (stereo unspecified) | . | . | . | . | / | /
COc1ccccc1CN(Cc1nc2ccccc2c(=O)[nH]1)S(=O)(=O)c1ccc2ccccc2c1 | . | . | 20 | . | . | .
Cc1nnc(NC(=O)c2ccc(S(=O)(=O)N(C)Cc3ccccc3)cc2)o1 | . | . | . | . | / | /
CC1(NC(=O)CCc2ccccc2)CCN(CCCc2ccccc2)C1=O (stereo unspecified) | . | . | . | . | / | /
CCOC(=O)C1(CCc2ccccc2)CCN(Cc2c(O)cccc2OC)CC1 | . | . | 292.4 | . | . | .
CCCOc1ccc(C(=O)Nc2ccc(N3CCN(C(=O)c4ccco4)CC3)cc2)cc1 | . | . | 23.0 | . | . | .
CC/C(=N\NC(=O)c1ccc(CN(C)S(=O)(=O)c2ccc(C)cc2)cc1)c1ccc(OC(F)F)cc1 | . | . | 31 | . | . | .
COc1ccc([C@H]2CC(=O)C=C(c3c(C)cc(C)cc3C)C2)cc1 | . | . | 27 | . | . | .
COc1ccc2c(c1)C=C(CN1CCC(CO)(CCc3ccccc3)CC1)CO2 | . | . | 36 | . | 54 | .
Cc1ccc(NC(=O)CSc2nc3c(c(=O)[nH]2)CCC3)c(C)c1 | . | . | . | . | / | /
CC(CC(=O)N(CCC1=CCCCC1)c1c(N)n(Cc2ccccc2)c(=O)[nH]c1=O)c1ccccc1 (stereo unspecified) | . | . | 39.1 | . | 32.7 | .
CCOc1ccccc1/C=C(/NC(=O)c1ccccc1)C(=O)N1CCCCC1 | . | . | . | . | / | /
O=C(CCc1nnc(-c2ccc3c(c2)OCO3)o1)NC(c1cccnc1)C(F)(F)F (stereo unspecified) | . | . | . | . | / | /
O=C(O)c1cc(S(=O)(=O)N2CC=C(c3ccccc3)CC2)ccc1O | . | . | . | . | / | /
